Consider 41 molecules from ChEMBL document CHEMBL4513135, “CO-ADD screening of IQOG CSIS (Spain) compounds”.

Potency and affinity values are given separately.

The subject of assay [1] is Staphylococcus aureus. The following applies: Concentration 32 ug.mL-1; ASSAY_TEST Inhibition of Bacterial Growth; detection method Absorption (OD600); MEDIA CAMHB; plate type 384well; NBS; CORNING #3640; time 18 hr.
The test system of assay [2] is Escherichia coli. As to conditions: Concentration 32 ug.mL-1; ASSAY_TEST Inhibition of Bacterial Growth; detection method Absorption (OD600); MEDIA CAMHB; plate type 384well; NBS; CORNING #3640; time 18 hr.

By Inhibition is commonly meant the relative decrease from the control value, in per cent. As to `CCOC(=O)C1=C(C)OC(N)=C(C#N)C1c1ccc(F)cc1` (configuration not stated), the Inhibition is recorded as 19.76% in assay [1] and -10.2% in assay [2].

In the case of `COc1cc(C2c3c(nc4c(c3N)CCCC4)Oc3ccc4ccccc4c32)cc(OC)c1OC` (configuration not stated), the Inhibition in assay [1] is listed as 14.84%; in assay [2] it was 14.05%.

As for `C#CCNc1nc(NC2CCN(Cc3ccccc3)CC2)c(C#N)c(-c2ccccc2)c1C#N`, the Inhibition is listed as -5.25% in assay [1] and -23.87% in assay [2].

For the molecule `CCOc1nc2nc(C)c(C=C3CCN(Cc4ccccc4)CC3)cc2c(-c2ccccc2)c1C#N`, the Inhibition in assay [1] is reported as 33.88%; in assay [2] it was -8.83%.

Regarding `CC#CCN(C)Cc1cc2cc(OCc3ccccc3)ccc2n1C.O=C(O)C(=O)O`, the Inhibition in assay [1] was 7.01%; in assay [2], 5.45%.

Take `COc1ccc(C2C(C#N)=C(N)Oc3ccc4ccccc4c32)cc1OC` (configuration not stated): the Inhibition in assay [1] is reported as 19.72%; in assay [2], -23.42%.

In the case of `COC(=O)C(=Cc1ccc([N+](=O)[O-])cc1)NC(=O)c1ccccc1`, the values for the Inhibition in assay [1] and in assay [2] were 7.69% and 6.65%, respectively.

`N#Cc1cccnc1N`: the values for the Inhibition in assay [1] and in assay [2] were 27.07% and -3.89%, respectively.

As to `Cc1nc2c(cc1C#N)c(N)nn2C`, the Inhibition is on record as 30.49% in assay [1] and 0.08% in assay [2].

With `COc1cccc(C2C(C#N)=C(N)Oc3ccc4ccccc4c32)c1` (configuration not stated), the values for the Inhibition in assay [1] and in assay [2] were 40.42% and -5.36%, respectively.

As to `C#CCN(C)c1nc(NCC2CCN(Cc3ccccc3)CC2)c(C#N)c(-c2ccccc2)c1C#N.Cl`, the results for the Inhibition in assay [1] and in assay [2] were 36.49% and -7.12%, respectively.

Regarding `Cn1cc(C=O)c2ccccc21`, the Inhibition in assay [1] is -0.04%; in assay [2] it was -4.32%.

For the molecule `N#Cc1cc(C#N)c(NCCCCC2CCN(Cc3ccccc3)CC2)nc1N`, the Inhibition is 36.38% in assay [1] and -9.24% in assay [2].

For the molecule `COC(=O)C(=Cc1ccccc1)NC(=O)c1ccccc1`, the Inhibition came to 11.82% in assay [1] and 6.08% in assay [2].

On to `CCCC(C)NNC(=O)Cc1c[nH]c2ccccc12` (configuration not stated), for which the Inhibition in assay [1] is on record as 1.02%; in assay [2], -9.25%.

Regarding `Cc1ccc(CNNC(N)=O)cc1.Cl`, the Inhibition in assay [1] came out at 4.52%; in assay [2], 6.79%.

For the molecule `Cn1ccnc1C1c2ccc3cccnc3c2Oc2nc3c(c(N)c21)CCC3` (configuration not stated), the Inhibition in assay [1] was 14.96%; in assay [2] it was -15.51%.

For `C#CCN(C)Cc1cc2cc(OCc3ccccc3)ccc2n1C.O=C(O)C(=O)O`, the Inhibition in assay [1] was 41.66%; in assay [2] it was -11.51%.

For the molecule `N#Cc1c(N)nc2c(c1-c1ccccc1)CN(Cc1ccccc1)CC2`, the results for the Inhibition in assay [1] and in assay [2] were 12.81% and 10.61%, respectively.

Take `O=C(Cc1ccccc1)N/N=C/c1c[nH]c2ccccc12`: the Inhibition in assay [1] worked out at 9.24%; in assay [2] it was 17.46%.

Regarding `Cn1ccnc1C1C2=C(CC(C)(C)CC2=O)Oc2nc3c(c(N)c21)CCC3` (configuration not stated), the Inhibition in assay [1] is 12%; in assay [2] it was -19.85%.

Turning to `COc1ccc(C2c3ccc4ccccc4c3Oc3nc4c(c(N)c32)CCCC4)c(OC)c1` (configuration not stated), the Inhibition is -6.11% in assay [1] and -4.44% in assay [2].

For the molecule `CSC1=NC(=Cc2ccccc2)C(=O)N1C`, the Inhibition in assay [1] worked out at 5.89%; in assay [2], 10.03%.

For the molecule `O=C(N/N=C/c1c[nH]c2ccccc12)C(c1ccccc1)c1ccccc1`, the Inhibition in assay [1] is 7.26%; in assay [2], 7.64%.

Take `O=C(Cc1c[nH]c2ccccc12)NNCCc1ccccc1`: the Inhibition in assay [1] is recorded as 4.22%; in assay [2] it was 5.19%.

Regarding `COc1ccc(C2c3ccc4ccccc4c3OC(=NBr)C2(Br)C#N)cc1` (configuration not stated), the Inhibition in assay [1] is recorded as 25.41%; in assay [2] it was -8.93%.

In the case of `COc1[nH]c(=O)ccc1C#N`, the Inhibition in assay [1] is listed as 31.13%; in assay [2] it was -5.91%.

Turning to `COc1ccc(-c2cc(-c3ccccc3)c(C#N)c(N)n2)cc1`, the values for the Inhibition in assay [1] and in assay [2] were 10.32% and -23.38%, respectively.

For `Cc1ccc(C=C2N=C(c3ccccc3)OC2=O)cc1`, the figures for the Inhibition in assay [1] and in assay [2] were 7.55% and 3.61%, respectively.

For the molecule `CCOC(=O)c1c(C)nc2nc3c(c(N)c2c1-c1ccccc1OC)CCCCC3`, the figures for the Inhibition in assay [1] and in assay [2] were 5.11% and -17.67%, respectively.

Take `CC(=O)NC=C1C(=O)OC(C)(C)OC1=O`: the Inhibition in assay [1] was found to be 14.96%; in assay [2] it was 11.61%.

`CC(C)(C)OC(=O)N[C@H]1CC[C@H](O)CC1`: the Inhibition in assay [1] is on record as 7.19%; in assay [2] it was -6.43%.

In the case of `CSC1=NC(=Cc2cn(C(c3ccccc3)(c3ccccc3)c3ccccc3)c3ccccc23)C(=O)N1C`, the Inhibition in assay [1] is recorded as -1.08%; in assay [2] it was 9.28%.

`COc1ccc(C2C(C#N)=C(N)Oc3c2ccc2ccccc32)cc1` (configuration not stated): the Inhibition in assay [1] was 21.39%; in assay [2] it was -6.99%.

On to `CCOC(=O)c1cc2cc(OC)ccc2n1C`, for which the Inhibition was -7.5% in assay [1] and -9.48% in assay [2].

Regarding `N#CC1=C(N)Oc2c(ccc3ccccc23)C1c1cccc([N+](=O)[O-])c1` (configuration not stated), the Inhibition in assay [1] is reported as 17.39%; in assay [2], -10.4%.

Consider `CCC(CC)NNC(=O)c1c[nH]c2ccccc12.Cl`, for which the Inhibition turned out to be 4.35% in assay [1] and 0.83% in assay [2].

As for `COc1cccc(-c2c(C#N)c(=O)oc3c2ccc2ccccc23)c1`, the Inhibition in assay [1] came out at 13.24%; in assay [2], 14.42%.

As to `CC(=O)C(=Cc1ccccc1)C(=O)O[C@H]1C[C@H](C)CC[C@H]1C(C)C`, the Inhibition worked out at 27.78% in assay [1] and 14.92% in assay [2].

As to `Cn1ccnc1C1C(C#N)=C(N)Oc2c1ccc1cccnc21` (configuration not stated), the Inhibition in assay [1] was 12.96%; in assay [2], -14.85%.

As to `O=C(O)c1c[nH]c2ccccc12`, the Inhibition in assay [1] is -3.47%; in assay [2], -2.29%.
